# Experimental data: PubChem BioAssay
# Where “and” joins values, the source holds several entries; their conditions need not be identical. Equal values may be shown once. Calls of active or inactive are those of the source.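 The calls were made as follows, unless noted: active = thallium flux through the channel raised or lowered by more than 3 SD from vehicle-only wells, actives on both sides; inactive = the rest.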
# What was measured:
# [1] = Wnt pathway potentiators raising nuclear beta-catenin – imaging, WNT3A-conditioned medium, mouse C2C12, NPC library, primary screen (AID 1117326; in the data active = nuclear beta-catenin stimulation mostly above about 4.2%, no sharp cut-off; inactive = mostly below about 10%); conditions: stronger effect = higher value
# [2] = stimulators of insulin release from INS-1E, primary screen, cell-based, 5 mM glucose, NPC library (AID 1117329;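 active = compound raises insulin release from rat beta cells at 5 mM glucose, no numeric limit stated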); conditions: rat INS-1E insulin secretion, at 10 µM, stronger effect = higher value
# [3] = growth inhibition of GSK3B-pretreated HCT116 cells – cell-based, CellTiter-Glo, 0.2 to 20 µM (AID 1117336;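 active = compounds lowering colon cancer cell viability after pretreatment blocking the GSK3B kinase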); conditions: HCT116 viability after GSK3B inhibitor, at 20 µM, stronger effect = higher value
# [4] = inhibition of endothelial tube formation, primary screen, imaging, VEGF stimulated, CD31 staining, tube area, NPC library (AID 1117340;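 active = compound that reduces growth-factor-driven endothelial tube area in a mixed cell culture, no cutoff stated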); conditions: VEGF-stimulated ADSC/ECFC co-culture, at 10 µM, stronger effect = higher value
# [5] = GLP1 release stimulators, primary, NCI-H716, NPC library (AID 1117341;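 active = compound raises GLP1 secretion from the human gut endocrine cells, with no numeric limit stated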); conditions: NCI-H716 cells, at 10 µM, stronger effect = higher value
# [6] = HCT116 colon cancer cell growth inhibition, primary screen, CellTiter-Glo luminescence, NPC library (AID 1117342;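 active = compounds that lower survival of HCT116 colon cancer cells in the luminescence readout, no numeric limit stated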); conditions: at 20 µM (top of the series)
# [7] = reduced SW480 viability measured with CellTiter-Glo, NPC library, primary (AID 1117343;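 active = compounds that lower viability of the colon cancer cells in the luminescence readout, with no numeric limit stated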); conditions: CellTiter-Glo luminescence; at 20 µM (top of the series)
# [8] = NPC library primary testing for decreased DLD-1 cell viability via CellTiter-Glo (AID 1117346;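 active = compounds that lower survival of DLD-1 colon cancer cells in the luminescence readout, no cutoff given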); conditions: DLD-1 viability, CellTiter-Glo luminescence; at 20 µM (top of the series)
# [9] = target: 6-phosphogluconate dehydrogenase, decarboxylating (Homo sapiens) (UniProt P52209); assay: inhibition of human phosphogluconate dehydrogenase – biochemical, recombinant enzyme, NADPH absorbance, primary screen (AID 1159550;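 active = at least 20% inhibition of 6-phosphogluconate dehydrogenase activity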); conditions: recombinant 6PGD, NADPH absorbance 341 nm; at 10 µM; stronger effect = higher value
# [10] = modulation of C. elegans fzo-1 (AID 1259413; call rule not given here;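 also: fzo-1 mutant C. elegans worms in liquid wells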); conditions: C. elegans fzo-1 modulator screen, mean read-out; stronger effect = higher value
# [11] = EMT-state selective cytotoxicity in co-culture – imaging, PC-3E GFP, TEM4-18 mCherry, primary screen (AID 1345086;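 active = compounds killing one labelled cell type while sparing the other, by normalised counts and ratio limits, not self-fluorescent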;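 as to all read-outs here: cells exposed to compound for 72 h before imaging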;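 as to red/green cell ratio (normalised): normalised mesenchymal count divided by normalised epithelial count so high means epithelial killing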); conditions: PC-3E GFP / TEM4-18 mCherry co-culture, imaging cell counts, at 1 µM; for red/green cell ratio (normalised): actives lie on both sides, counts scaled to control wells, 1 = unselective
# [12] = MELAS cybrid and Rieske KO viability enhancers – cell-based, MELAS cybrids, Rieske KO mouse fibroblasts, CellTiter-Glo, primary screen (AID 1508586;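 active = mean z-score across replicates of 1.96 or higher in either the MELAS or the Rieske mutant cell line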;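 also: z relative to plate mean and SD of compound and empty wells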); conditions: low glucose
# [13] = target: NAD(+) hydrolase SARM1 (Homo sapiens) (UniProt Q6SZW1); assay: blocking NAD cleavage by SARM1 SAM-TIR – cell lysate, NAD-Glo luminescence (AID 1508614;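 active = compound whose remaining NAD level is above about 45 nM, limit read from the data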;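 also: higher remaining NAD means stronger inhibition of SARM1 NADase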); conditions: SAM-TIR HEK293T lysate NADase, at 1 µM, stronger effect = higher value
# [14] = target: Mitogen-activated protein kinase 7 (Homo sapiens) (UniProt Q13164); assay: Gal4-ERK5 driven luciferase induction – cell-based, HTS, primary screen (AID 1508626;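 active = luciferase signal above three times the same-plate solvent-only control wells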;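 also: luciferase driven by Gal4-ERK5 fusion binding five Gal4 sites before minimal TATA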); conditions: HeLa Gal4-ERK5 transactivation, 18 h, at 5 µM, stronger effect = higher value
# [15] = tested on: F380Y; assay: BK channel mutant inhibitors and activators – cell-based, U2OS BacMam, thallium flux, beta subunits, selectivity assay, profiling panel (AID 1259406); conditions: U2OS BacMam BK variants, at 30 µM;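 also: initial slope of Thallos dye fluorescence rise after thallium is added; log ratio against the mean of 0.3% DMSO vehicle wells on the same plate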
# [16] = tested on: F380Y/beta1; assay: as above; conditions: U2OS BacMam BK variants, at 30 µM
# [17] = tested on: F380Y/beta2Delta; assay: as above; conditions: U2OS BacMam BK variants, at 30 µM
# [18] = tested on: F380Y/beta4; assay: as above; conditions: U2OS BacMam BK variants, at 30 µM
# [19] = measured here: epithelial PC-3E GFP cell survival
# [20] = measured here: mesenchymal TEM4-18 mCherry cell survival
# [21] = MELAS cybrid survival, CellTiter-Glo 48 h, stronger effect = higher value
# [22] = Rieske KO mouse fibroblast survival, CellTiter-Glo 72 h
# Sequence of Mitogen-activated protein kinase 7 (Homo sapiens) (Q13164 whole entry, looked up, the tested form may be a part): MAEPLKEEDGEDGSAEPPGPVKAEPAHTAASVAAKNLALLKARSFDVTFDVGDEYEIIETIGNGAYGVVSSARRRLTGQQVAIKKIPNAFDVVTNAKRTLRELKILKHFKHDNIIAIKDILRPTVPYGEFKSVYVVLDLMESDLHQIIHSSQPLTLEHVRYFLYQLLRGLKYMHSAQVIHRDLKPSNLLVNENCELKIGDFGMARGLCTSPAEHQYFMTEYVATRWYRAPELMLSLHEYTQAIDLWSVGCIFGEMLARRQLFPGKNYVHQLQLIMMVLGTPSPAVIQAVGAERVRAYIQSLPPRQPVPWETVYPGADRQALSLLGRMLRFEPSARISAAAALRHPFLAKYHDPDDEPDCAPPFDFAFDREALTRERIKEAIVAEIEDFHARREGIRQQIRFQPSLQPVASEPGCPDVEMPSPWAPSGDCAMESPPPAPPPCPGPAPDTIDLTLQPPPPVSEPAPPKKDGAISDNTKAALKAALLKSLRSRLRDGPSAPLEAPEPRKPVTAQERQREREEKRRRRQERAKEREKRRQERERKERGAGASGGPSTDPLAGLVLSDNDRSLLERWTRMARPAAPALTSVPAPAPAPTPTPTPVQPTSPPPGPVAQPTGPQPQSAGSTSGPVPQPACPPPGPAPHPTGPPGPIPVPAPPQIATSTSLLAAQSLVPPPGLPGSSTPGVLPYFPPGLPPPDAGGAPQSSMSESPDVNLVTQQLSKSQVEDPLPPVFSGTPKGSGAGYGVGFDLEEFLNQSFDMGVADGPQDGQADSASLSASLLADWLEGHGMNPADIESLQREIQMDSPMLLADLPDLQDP
# Sequence of NAD(+) hydrolase SARM1 (Homo sapiens) (Q6SZW1 whole entry, looked up, the tested form may be a part): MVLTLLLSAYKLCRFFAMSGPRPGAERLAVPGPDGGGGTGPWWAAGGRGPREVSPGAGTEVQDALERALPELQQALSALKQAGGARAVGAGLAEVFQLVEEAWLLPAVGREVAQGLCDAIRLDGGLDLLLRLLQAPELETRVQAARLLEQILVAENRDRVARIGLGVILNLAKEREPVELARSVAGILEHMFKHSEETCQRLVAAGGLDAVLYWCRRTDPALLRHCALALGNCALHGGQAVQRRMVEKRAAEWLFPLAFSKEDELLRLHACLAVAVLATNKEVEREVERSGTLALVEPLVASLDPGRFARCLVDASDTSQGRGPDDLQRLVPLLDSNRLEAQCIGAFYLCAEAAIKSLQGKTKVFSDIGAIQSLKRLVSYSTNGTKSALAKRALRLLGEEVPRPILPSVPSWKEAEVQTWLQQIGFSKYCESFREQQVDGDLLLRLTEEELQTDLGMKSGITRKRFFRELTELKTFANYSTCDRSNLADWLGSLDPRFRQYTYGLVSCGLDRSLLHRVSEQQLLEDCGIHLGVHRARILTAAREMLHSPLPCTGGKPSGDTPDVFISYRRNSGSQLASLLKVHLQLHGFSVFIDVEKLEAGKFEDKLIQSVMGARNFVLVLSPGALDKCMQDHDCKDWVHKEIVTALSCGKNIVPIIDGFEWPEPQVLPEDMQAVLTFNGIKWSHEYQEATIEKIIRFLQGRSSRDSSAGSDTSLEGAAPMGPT
# Sequence of 6-phosphogluconate dehydrogenase, decarboxylating (Homo sapiens) (P52209 whole entry, looked up): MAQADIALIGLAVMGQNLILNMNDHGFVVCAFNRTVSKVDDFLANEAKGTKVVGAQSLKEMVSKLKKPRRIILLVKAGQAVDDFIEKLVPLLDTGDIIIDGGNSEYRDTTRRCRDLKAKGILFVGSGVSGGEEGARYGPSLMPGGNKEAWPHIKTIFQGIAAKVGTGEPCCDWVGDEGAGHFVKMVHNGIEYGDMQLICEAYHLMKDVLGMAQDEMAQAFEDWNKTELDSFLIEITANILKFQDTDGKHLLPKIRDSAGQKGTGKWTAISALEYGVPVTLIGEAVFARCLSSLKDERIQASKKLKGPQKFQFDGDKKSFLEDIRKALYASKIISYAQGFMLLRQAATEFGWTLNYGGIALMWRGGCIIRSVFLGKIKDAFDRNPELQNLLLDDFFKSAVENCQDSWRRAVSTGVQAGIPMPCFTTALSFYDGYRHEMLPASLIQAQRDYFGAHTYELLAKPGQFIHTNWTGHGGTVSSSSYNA
smiles,measurement,setting,value
CN=C(NC#N)NCCSCc1nc[nH]c1C,nuclear beta-catenin stimulation,[1]; at 10 µM,0.2% (inactive)
same,nuclear beta-catenin stimulation,"[1]; stimulation, at 2 µM",-1.1%
same,insulin secretion stimulation,[2],1.3% (inactive)
same,viability decrease,[3],10.8% (inactive)
same,tube area decrease,[4],-5.8% (inactive)
same,GLP1 secretion stimulation,[5],-0.3% (inactive)
same,inhibition of viability,[6],8.17% (inactive)
same,viability decrease (inhibition),[7],36.9% (inactive)
same,viability decrease (inhibition),[8],1.2% (inactive)
same,inhibition,[9],-10.7% (inactive)
same,mean signal,[10],239 (inactive)
same,red/green cell ratio (normalised),[11],1.04 (inactive)
same,normalised cell number,[11]; [19],1.01
same,normalised cell number,[11]; [20],1.05
same,z-score,[12]; [21],-0.132 (inactive) and 0.533 (inactive) and -0.0775 (inactive)
same,z-score,[12]; [22],-0.116 and -0.0466 and 0.0997
same,remaining NAD,[13],10 nM (inactive)
same,luciferase signal,[14],44 AU (inactive)
same,log fold change Tl+ flux,[15],0.0123 (inactive)
same,log fold change Tl+ flux,[16],0.0381 (inactive)
same,log fold change Tl+ flux,[17],-0.0232 (inactive)
same,log fold change Tl+ flux,[18],0.031 (inactive)
O=C(O)c1cccnc1,nuclear beta-catenin stimulation,[1]; at 10 µM,-0.4% (inactive)
same,nuclear beta-catenin stimulation,"[1]; stimulation, at 2 µM",-0.5%
same,insulin secretion stimulation,[2],-1.6% (inactive)
same,viability decrease,[3],-0.65% (inactive)
same,tube area decrease,[4],-17.1% (inactive)
same,GLP1 secretion stimulation,[5],-5.4% (inactive)
same,inhibition of viability,[6],-15.8% (inactive)
same,viability decrease (inhibition),[7],37.9% (inactive)
same,viability decrease (inhibition),[8],4.6% (inactive)
same,inhibition,[9],-13.9% (inactive)
same,mean signal,[10],255 (inactive)
same,red/green cell ratio (normalised),[11],1.22 (inactive)
same,normalised cell number,[11]; [19],0.91
same,normalised cell number,[11]; [20],1.11
same,z-score,[12]; [21],-0.357 (inactive) and 0.00203 (inactive)
same,z-score,[12]; [22],0.576 and -0.807
same,remaining NAD,[13],10 nM (inactive)
same,luciferase signal,[14],44 AU (inactive)
same,log fold change Tl+ flux,[15],-0.0113 (inactive)
same,log fold change Tl+ flux,[16],0.00202 (inactive)
same,log fold change Tl+ flux,[17],0.0201 (inactive)
same,log fold change Tl+ flux,[18],0.0275 (inactive)
CCCCNc1cc(C(=O)O)cc(S(N)(=O)=O)c1Oc1ccccc1,nuclear beta-catenin stimulation,[1]; at 10 µM,0.1% (inactive)
same,nuclear beta-catenin stimulation,"[1]; stimulation, at 2 µM",-0.1%
same,insulin secretion stimulation,[2],-0.7% (inactive)
same,viability decrease,[3],-57% (inactive)
same,tube area decrease,[4],3.7% (inactive)
same,GLP1 secretion stimulation,[5],-2.2% (inactive)
same,inhibition of viability,[6],2.63% (inactive)
same,viability decrease (inhibition),[7],2.4% (inactive)
same,viability decrease (inhibition),[8],-4.2% (inactive)
same,inhibition,[9],0% (inactive)
same,mean signal,[10],228 (inactive)
same,red/green cell ratio (normalised),[11],0.96 (inactive)
same,normalised cell number,[11]; [19],1.1
same,normalised cell number,[11]; [20],1.05
same,z-score,[12]; [21],-0.34 (inactive) and 0.797 (inactive) and -0.227 (inactive)
same,z-score,[12]; [22],-0.392 and -0.0528 and -1.25
same,remaining NAD,[13],10 nM (inactive)
same,luciferase signal,[14],32 AU (inactive)
same,log fold change Tl+ flux,[15],0.0239 (inactive)
same,log fold change Tl+ flux,[16],-0.0436 (inactive)
same,log fold change Tl+ flux,[17],-0.0452 (inactive)
same,log fold change Tl+ flux,[18],-0.00421 (inactive)
O=C(O)c1cc(=O)c2c(OCC(O)COc3cccc4oc(C(=O)O)cc(=O)c34)cccc2o1,nuclear beta-catenin stimulation,[1]; at 10 µM,-1.8% (inactive)
same,nuclear beta-catenin stimulation,"[1]; stimulation, at 2 µM",1.3%
same,insulin secretion stimulation,[2],1.6% (inactive)
same,viability decrease,[3],-32.8% (inactive)
same,tube area decrease,[4],-2.5% (inactive)
same,GLP1 secretion stimulation,[5],-0.5% (inactive)
same,inhibition of viability,[6],2.4% (inactive)
same,viability decrease (inhibition),[7],19.3% (inactive)
same,viability decrease (inhibition),[8],-7.8% (inactive)
same,inhibition,[9],10.5% (inactive)
same,mean signal,[10],249 (inactive)
same,red/green cell ratio (normalised),[11],1.26 (inactive)
same,normalised cell number,[11]; [19],1.29
same,normalised cell number,[11]; [20],1.63
same,z-score,[12]; [21],0.0651 (inactive) and -0.552 (inactive)
same,z-score,[12]; [22],0.522 and -0.245
same,remaining NAD,[13],10 nM (inactive)
same,luciferase signal,[14],72 AU (inactive)
same,log fold change Tl+ flux,[15],-0.0252 (inactive)
same,log fold change Tl+ flux,[16],-0.0414 (inactive)
same,log fold change Tl+ flux,[17],-0.0103 (inactive)
same,log fold change Tl+ flux,[18],-0.0657 (inactive)
